One may read the AC50 as the midpoint of the concentration-response curve, whichever way the signal moves.

For 1 molecule, outcome and AC50 results are on record in PubChem BioAssay (EPA / NIEHS).

The nature of assay [1]: Tanguay_ZF_120hpf_YSE_legacy: (Legacy) Oregon State University Tanguay Lab 120 Hour Post-fertilization zebrafish Assay for Yolk Sac Edema (AID 2283634). The procedure, abridged:
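Dechorionate (pronase, 4 hpf) → place one 6 hpf embryo per well → static compound exposure, sealed and foil-covered, 28C, to 120 hpf → record yolk sac edema as present or absent. Final DMSO 0.64%.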

Assay [2] is described as follows: Tanguay_ZF_120hpf_AXIS_legacy: (Legacy) Oregon State University Tanguay Lab 120 Hour Post-fertilization zebrafish Assay for Body Axis Malformation (AID 2283635). The procedure, abridged: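 Chorion is removed with pronase at 4 hpf, then single 6 hpf embryos are dosed (final DMSO 0.64%) and held statically at 28C in sealed, foil-covered plates. At 120 hpf body axis malformation is recorded as present or absent.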

The nature of assay [3]: Tanguay_ZF_120hpf_EYE_legacy: (Legacy) Oregon State University Tanguay Lab 120 Hour Post-fertilization zebrafish Assay for Eye Malformation (AID 2283636). In outline: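 Dechorionated wild-type Tropical 5D zebrafish embryos were exposed statically from 6 hpf, one per well, to 120 hpf at 28C in sealed, foil-covered plates with 0.64% DMSO. Eye malformation was scored present/absent by brightfield microscopy against DMSO controls.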

A short description of assay [4]: Tanguay_ZF_120hpf_SNOU_legacy: (Legacy) Oregon State University Tanguay Lab 120 Hour Post-fertilization zebrafish Assay for Snout Malformation (AID 2283637). The procedure, abridged: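 Tropical 5D wild-type zebrafish embryos, dechorionated with pronase at 4 hpf, were exposed singly from 6 hpf to 120 hpf statically at 28C in 0.64% DMSO. Snout malformation was scored present/absent by brightfield microscopy, fitted against DMSO.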

A short description of assay [5]: Tanguay_ZF_120hpf_JAW_legacy: (Legacy) Oregon State University Tanguay Lab 120 Hour Post-fertilization zebrafish Assay for Jaw Malformation (AID 2283638). The procedure, abridged:
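Steps: dechorionate 4 hpf embryos (pronase); plate 1/well at 6 hpf; add test chemical, 0.64% DMSO final; seal, cover, hold at 28C statically to 120 hpf; score jaw defect presence/absence microscopically. Dead embryos not scored.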

Assay [6] in a line: Tanguay_ZF_120hpf_OTIC_legacy: (Legacy) Oregon State University Tanguay Lab 120 Hour Post-fertilization zebrafish Assay for Otic Vesicle Malformation (AID 2283639). In outline: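 Otic vesicle malformation is read as a yes/no morphology call at 120 hpf. Exposure is static at 28C with 0.64% (vol/vol) DMSO; embryos that die are excluded from non-mortality endpoints.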
The nature of assay [7]: Tanguay_ZF_120hpf_BRAI_legacy: (Legacy) Oregon State University Tanguay Lab 120 Hour Post-fertilization zebrafish Assay for Brain Malformation (AID 2283641). In outline:
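Wild-type 5D larvae, static waterborne exposure to 120 hpf, 28C, 0.64% v/v DMSO. Brightfield scoring of brain defects, binary; dead embryos excluded. Positive ctrl 5uM trimethyltin chloride.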

Assay [8] is described as follows: Tanguay_ZF_120hpf_PFIN_legacy: (Legacy) Oregon State University Tanguay Lab 120 Hour Post-fertilization zebrafish Assay for Pectoral Fin Malformation (AID 2283648).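 Further: each larva judged yes or no for fin defect by brightfield with dead larvae skipped.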 The procedure, abridged: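 Tropical 5D wild-type embryos, dechorionated with pronase at 4 hpf, were placed singly in wells at 6 hpf and statically exposed until 120 hpf at 28C, sealed and dark, with 0.64% (vol/vol) final DMSO; pectoral fin malformation scored present/absent.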

Assay [9] in a line: Tanguay_ZF_120hpf_CFIN_legacy: (Legacy) Oregon State University Tanguay Lab 120 Hour Post-fertilization zebrafish Assay for Caudal Fin Malformation (AID 2283649). In outline:
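Binary presence or absence of caudal fin malformation at 120 hpf, read by brightfield microscopy, with DMSO as baseline. Larvae came from 5D wild-type embryos exposed statically from 6 hpf at 28C after pronase dechorionation.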

Assay [10] in a line: Tanguay_ZF_120hpf_PIG_legacy: (Legacy) Oregon State University Tanguay Lab 120 Hour Post-fertilization zebrafish Assay for Pigmentation Malformation (AID 2283650). The procedure, abridged: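 Tropical 5D wild-type zebrafish embryos, dechorionated with pronase at 4 hpf, were exposed singly from 6 hpf to 120 hpf statically at 28C in sealed, dark plates with 0.64% DMSO; pigmentation scored present/absent by brightfield microscopy, fitted against DMSO.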

The nature of assay [11]: Tanguay_ZF_120hpf_CIRC_legacy: (Legacy) Oregon State University Tanguay Lab 120 Hour Post-fertilization zebrafish Assay for Circulatory Malformation (AID 2283651). In outline: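 Using wild-type Tropical 5D zebrafish, we exposed dechorionated embryos from 6 to 120 hpf in embryo medium with 0.64% DMSO. Circulatory defects were scored as present or absent; 5uM trimethyltin chloride served as positive control.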

Assay [12] in a line: Tanguay_ZF_120hpf_TRUN_legacy: (Legacy) Oregon State University Tanguay Lab 120 Hour Post-fertilization zebrafish Assay for Truncated Body (AID 2283655). The procedure, abridged: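 Truncated body is recorded as a binary endpoint at 120 hpf by brightfield imaging of wild-type 5D larvae. Exposure runs statically from 6 hpf at 28C with 0.64% DMSO; embryos dying earlier are not scored.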

Assay [13] in a line: Tanguay_ZF_120hpf_NC_legacy: (Legacy) Oregon State University Tanguay Lab 120 Hour Post-fertilization zebrafish Assay for Notochord and Tail Malformation (AID 2283656). The procedure, abridged: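 Dechorionated 5D zebrafish, 1/well from 6 hpf; static exposure to 120 hpf, 28C, sealed, dark; final DMSO 0.64% v/v. NC scored binary (present/absent); dead embryos not scored. Fit vs DMSO baseline, gain direction.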

A short description of assay [14]: Tanguay_ZF_120hpf_TR_legacy: (Legacy) Oregon State University Tanguay Lab 120 Hour Post-fertilization zebrafish Assay for Touch Response (AID 2283667). The procedure, abridged:
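Tropical 5D wild-type zebrafish embryos were exposed statically in sealed, foil-covered plates at 28C until 120 hpf, with 0.64% (vol/vol) final DMSO. Touch response was scored as present or absent; embryos that died were not scored.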

The nature of assay [15]: STM_H9_OrnithineISnorm_perc: Stemina devTOX quickPredict H9 human embryonic stem cell (hESC)-based Assay for Ornithine (ORN) Metabolite Biomarker, Normalized (AID 2283712; active means hit-call score of the fitted dose curve at least 0.9, where 1 is the maximum; inactive means score below 0.9;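 further: ornithine released into spent medium during last day measured by mass spectrometry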). In outline:
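Cells: undifferentiated H9 hESC. Dosing: 72 h, media replaced every 24 h. Sample: final 24-h conditioned media, 40% acetonitrile. Read: UPLC-HRMS ornithine area vs 13C standard, % DMSO control.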

Assay [16] is described as follows: STM_H9_CystineISnorm_perc: Stemina devTOX quickPredict H9 human embryonic stem cell (hESC)-based Assay for Cystine (CYSS) Metabolite Biomarker, Normalized (AID 2283713; active means hit-call score of the fitted dose curve at least 0.9, where 1 is the maximum; inactive means score below 0.9). The procedure, abridged: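 Secreted cystine was measured by UPLC-HRMS in H9 hESC medium after 72h compound exposure with 24-hourly replenishment. Values are standard-normalized areas relative to 0.1% DMSO.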

Assay [17] is described as follows: STM_H9_OrnCyssISnorm_ratio: Stemina devTOX quickPredict H9 human embryonic stem cell (hESC)-based Assay for Ornithine (ORN):Cystine (CYSS) Ratio (AID 2283714). The procedure, abridged:
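Undifferentiated H9 hESCs were exposed to compound for 72h with media and chemical replaced every 24h. Final 24-h conditioned media were deproteinized and analysed by UPLC-HRMS. ORN and CYSS peak areas were normalized to C13 internal standards and the ratio taken versus 0.1% DMSO.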

A short description of assay [18]: Tanguay_ZF_120hpf_ActivityScore_legacy: (Legacy) Oregon State University Tanguay Lab 120 Hour Post-fertilization zebrafish Assay Score for Activity (AID 2283742). In outline:
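Tropical 5D wild-type zebrafish embryos, dechorionated with pronase at 4 hpf, were exposed singly from 6 hpf to 120 hpf statically at 28C in 0.64% DMSO. Malformations and mortality were scored as binary by brightfield, with the activity score combining 18 morphology components.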

Each structure is given as a SMILES string. Inconclusive results are not listed. Activity calls are given as the source filed them. How the source made its calls, unless noted: active means hit-call score of the fitted dose curve at least 0.9, where 1 is the maximum; inconclusive means response in the unintended direction; inactive means score below 0.9.

In the case of `c1cc[n+]2c(c1)-c1cccc[n+]1CC2`, the molecule was classed as inactive in assay [1], in [2], in assay [3], in [4], in assay [5] and in [6]. In addition, the molecule was classed as inactive in assay [7], in [8], in assay [9], in [10], in assay [11] and in assay [12]. The result in assay [13], in assay [14] and in assay [18] was inactive. For the same molecule, the AC50 in assay [15] was 8350 nM (active); in assay [16], 1700 nM (active); in assay [17], 2360 nM (active).
